Unmarked numbers belong to inactive results. How the calls were made is not given here.
Assay: P. aeruginosa biofilm formation inhibitors, primary screen, PAO1 strain, BacTiter-Glo luminescence, LB-PBS (AID 1144)
Details: 12 h, higher = more signal

**Q.** With `COC(=O)[C@@]1(Cc2ccc(OC)cc2)[C@H]2c3cc(C(=O)N4CCCC4)n(Cc4nc5ccccc5[nH]4)c3C[C@H]2CN1C(=O)c1ccccc1` as the compound, how does the z-score read?
**A.** 0.848

**Q.** For `COc1ccc(NC(=O)O[C@H]2[C@H](OC(=O)c3cc4ccccc4[nH]3)[C@@H](OC(=O)c3cc4ccccc4[nH]3)[C@@H](OC)O[C@@H]2CO)cc1`, which z-score is on record?
**A.** -1.65

**Q.** With `C=C(CCCC)C(=O)CC[C@@H](OC(C)=O)c1ccc(CO)o1` as the compound, how does the z-score read?
**A.** -0.905

**Q.** With `O=C1[C@H]2C=C(I)[C@H](C[C@@H]2OCCCCO)[C@@]12CO2` as the compound, how does the z-score read?
**A.** -0.0455

**Q.** For `COCCCNC(=O)[C@@]1(Cc2ccccc2)N=C(c2ccc(OCCCO)cc2)O[C@H]1c1ccccc1CN=[N+]=[N-]`, which z-score is on record?
**A.** 1.55

**Q.** Which z-score does the source give for `CN(C)CCCCCCNC(=O)[C@@H]1C[C@@H]2C(=O)N3CCC[C@H]3C(=O)N2[C@@H]1c1ccc(O)cc1` here?
**A.** -0.999

**Q.** For `COc1ccc([C@H]2C[C@H]3C(Br)=C[C@@]2(CO)C(=O)[C@]32CO2)cc1`, which z-score is on record?
**A.** -0.23

**Q.** With `C=CCNC(=O)[C@@H]1[C@H]2C(=O)O[C@H](c3ccccc3)[C@H](c3ccccc3)N2[C@H](c2ccc(OCCO)cc2)[C@@]12C(=O)N(C(=O)OCCOC)c1ccc(C#CCNC(N)=O)cc12` as the compound, how does the z-score read?
**A.** 0.388

**Q.** For `CS(=O)(=O)CCOC(=O)C1=CC(CCCO)=CC(c2ccc(CN3CCCC3)cc2)N(Cc2cccc(OC(F)(F)F)c2)C=C1C(=O)OCCS(C)(=O)=O` (stereo not given), which z-score is on record?
**A.** 4.41

**Q.** With `COCCOC(=O)N1C(=O)[C@@]2(c3cc(C#CC4(O)CCCCCC4)ccc31)[C@H](C(=O)Nc1nc3ccccc3s1)[C@H]1C(=O)O[C@H](c3ccccc3)[C@H](c3ccccc3)N1[C@@H]2c1ccc(OCCO)cc1` as the compound, how does the z-score read?
**A.** -1.1

— PubChem BioAssay
